# About 83,000 compounds went through this panel and 20% of them were active in at least one assay; those are over-represented in the sample as a whole.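 In brief: 96-well plates, 48 h treatment, single concentration, percent growth endpoint.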 Calls of active or inactive are those of the source. The calls were made as follows: active = growth percent below 10; inactive = the rest.
# Test system: MDA-MB-468 breast
# Experiment: NCI-60 one-dose screen, 48 h (100 = growth as untreated, 0 = no growth, -100 = all killed)
# Conditions: 10 µM unless noted
row,Compound,growth
1,COc1ccc(NC(=O)Nc2ccc3c(ccn3C(=O)c3cccc(F)c3)c2)cc1,86.6% (inactive)
2,O=C(/C=C/c1ccccc1)c1ccc(-n2cc(CN3CCN(c4cc5c(cc4F)c(=O)c(C(=O)O)cn5C4CC4)CC3)nn2)cc1,66% (inactive)
3,CCOC(=O)c1[nH]c(C#N)c(C(=O)OCC)c1C,105% (inactive)
4,CC(=O)NNC(=S)N/C=C/c1c(C)ccc([N+](=O)[O-])c1[N+](=O)[O-],98.8% (inactive)
5,COc1ccc2c(O)cc3c(c2c1)[C@H](CCl)CN3C(=O)c1cc2cc(NC(=O)CCN3CCOCC3)ccc2[se]1,-25.3% (active)
6,CCCCCCCCOc1ccc(/C=N/Nc2cc(C)nc3ccc(Br)cc23)cc1,90% (inactive)
7,CCNC(=O)Nc1ncccc1OCc1ccc(F)cc1,101% (inactive)
8,COC(=O)[C@H](C)NC(=O)NC(=O)NC(=O)CI,70.2% (inactive)
9,O=C1OCC2=C1C(c1ccc(Cl)c(Cl)c1)c1cc3c(cc1N2CCO)OCCO3 (stereo unspecified),23.5% (inactive)
10,OCCN1CCN(c2nc(Nc3ccc(-c4nc5ccccc5[nH]4)cc3)c3cn[nH]c3n2)CC1,-82.3% (active)
11,O=C(Nc1ccc(Cl)cc1)N1CCN(c2ccc3nncn3n2)CC1,-78.2% (active)
12,CC(=O)C1N=NCC1c1ccccc1 (stereo unspecified),102% (inactive)
13,CCOC(=O)c1ccc2c(c1)nc(-c1ccc(Cl)cc1)n2-c1cc(C(C)(C)C)[nH]n1,18.7% (inactive)
14,COc1ccc2[nH]cc(-c3nn4cc(-c5ccncc5)nc4s3)c2c1,29.2% (inactive)
15,COc1cc2nc(-c3ccc(Cl)cc3)cc(OCCCNCC3CCCO3)c2cc1OC (stereo unspecified),46.2% (inactive)
16,O=C1CC(=NCC(=O)n2c(-c3ccccc3)nc3ccccc32)NN1,94% (inactive)
17,COC(C(=O)[C@@H](O)[C@@H](C)O)[C@@H]1Cc2cc3cc(O[C@H]4C[C@@H](O[C@H]5C[C@@H](O)[C@H](O)C(C)O5)[C@H](O)C(C)O4)c(C)c(O)c3c(O)c2C(=O)[C@H]1O[C@H]1C[C@@H](O[C@H]2C[C@@H](O[C@H]3C[C@@H](O)[C@H](OC)C(C)O3)[C@@H](O)C(C)O2)[C@H](O)C(C)O1 (stereo partly specified),-60% (active)
18,Cc1ccc(NC(=O)c2ccc(CN3CCOCC3)c(C(F)(F)F)c2)cc1Oc1ccc(-c2[nH]nc3ncnc(N)c23)cc1,96.8% (inactive)

row,Compound,growth
1,CCOC(=O)N1C/C(=C/c2ccc(OC)cc2)C(=O)/C(=C/c2ccc(OC)cc2)C1,-28.9% (active)
2,Cc1ccc(-n2nc3c(c(C#N)c2=O)CC(c2ccccc2[N+](=O)[O-])C([N+](=O)[O-])=C3O)cc1 (stereo unspecified),94% (inactive)
3,COc1ccc(N2C(=O)C(Oc3ccccc3)C2c2ccc(C)cc2)cc1 (stereo unspecified),122% (inactive)
4,CC(C)=CC/C=C(/C)[C@H]1CC[C@]2(C)[C@@H]1CC[C@@H]1[C@@]3(C)CCCNC(C)(C)[C@@H]3CC[C@]12C,-50.1% [100 µM] (active)
5,CC(=Nc1ccccc1)C1=C(O)C(Cc2ccccc2)NC1=O (stereo unspecified),15.4% (inactive)
6,c1cc(OCCN2CCCCC2)ccc1CNc1ccc2nc(CCC3CCCCC3)[nH]c2c1,27.4% (inactive)
7,O=C1/C(=C/c2ccccc2)COc2ccc(O)cc21,87.8% (inactive)
8,CCCCCCCCCCCCC1C/C=C\CCCC(=O)O1 (stereo unspecified),127% (inactive)
9,CC1=NN(c2cccc(Cl)c2)C(=O)/C1=C\C=C\c1ccccc1,9.96% (active)
10,CC(C)NC(=O)c1cc(-c2ccc(NC(=O)Nc3ccc(F)cc3)cc2)nc2cccnc12,88.9% (inactive)
11,O=C(N/N=C/c1ccc([N+](=O)[O-])s1)c1[nH]c2ccc(Br)cc2c1-c1ccccc1,24.8% (inactive)
12,CCN(c1ccc(Cl)cc1)c1nc(-c2ccc([N+](=O)[O-])cc2)cs1,83.8% (inactive)
13,NC(=O)OCCn1cc(-c2nc(-c3c[nH]c4ncccc34)cs2)c2ccccc21,12.4% (inactive)
14,COc1cc(Nc2ncc3c(n2)-c2ccc(Cl)cc2C(c2c(F)cccc2OC)=NC3)ccc1C(=O)O,61.9% (inactive)
15,CCN1C(=O)/C(=C/N2N=C(c3ccc(Cl)cc3)CC2c2ccc(OC)cc2)SC1=S (stereo unspecified),93.3% (inactive)
16,O=C(NCc1ccccc1)c1ccc2c(c1)NC(=O)[C@@H]1CCCN21,103% (inactive)
17,O=C(c1nnc(Nc2ccccc2Br)o1)c1c[nH]c2ccccc12,103% (inactive)
18,O=c1oc2ccc(I)cc2c(=O)n1-c1ccc(Cl)cc1F,0.339% (active)
